Bioassay records as filed in PubChem BioAssay.
Sampled rows, rich in hits. Any-hit rate of the full collection: about 3.1%.
Nrf2 block: inhibitors of Nrf2 signaling; AID 504444; 360,000 compounds, 2.1% hits; Potency, µM (titrated, usually from 46 µM), actives largely listed as inhibitors; A549 ARE-Fluc reporter, luciferase luminescence, 18-24 h; further: nearly all actives have a fitted effect of over 60% in size
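A549 ARE_Fluc cells, 5000/well, 5% FBS OPTI-MEM; compounds in dose-response, 18-24 h at 37 °C/5% CO2; CellTiter-Fluor viability read (Ex 405/Em 525), then BugLite luciferase luminescence = Nrf2 activity.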
IDH1 R132H inh: human IDH1 R132H inhibition | 390,000 compounds, 0.093% hits | O75874 | IDH1-R132H enzyme, NADPH consumption, diaphorase/resazurin fluorescence | Potency, µM (top dose mostly 76.6 µM), most hits filed as inhibitors; further: nearly all actives have a fitted effect of over 65% in size
Target sequence (O75874 whole entry R132H, stated change not applied): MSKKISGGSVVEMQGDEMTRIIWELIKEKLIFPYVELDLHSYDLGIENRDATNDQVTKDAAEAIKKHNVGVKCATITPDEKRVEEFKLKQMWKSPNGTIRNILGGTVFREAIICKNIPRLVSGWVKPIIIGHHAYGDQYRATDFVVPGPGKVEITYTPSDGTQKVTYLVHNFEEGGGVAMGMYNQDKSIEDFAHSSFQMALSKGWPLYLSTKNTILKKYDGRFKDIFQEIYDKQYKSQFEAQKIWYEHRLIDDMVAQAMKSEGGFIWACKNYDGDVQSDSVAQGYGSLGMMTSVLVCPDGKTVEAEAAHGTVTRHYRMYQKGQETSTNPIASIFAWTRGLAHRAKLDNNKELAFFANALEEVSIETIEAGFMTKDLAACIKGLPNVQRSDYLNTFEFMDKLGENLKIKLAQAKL
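IDH1-R132H (0.5 ug/mL dispensed) in pH 7.5 Tris buffer was preincubated 30 min with compound, then given a substrate mix of 0.016 mM NADPH and 2 mM alpha-KG for 80 min at room temperature; remaining NADPH was read by diaphorase/resazurin fluorescence.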
Mito fusion act: inhibitors of mitochondrial division or activators of mitochondrial fusion | Potency, µM (highest dose often 46.1 µM), most hits filed as activators | 320,000 compounds, 0.23% hits | S. cerevisiae fusion-defective mutant growth rescue, CellTiterGlo 48 h; further: nearly all actives have a fitted effect of over 45% in size
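Yeast fusion mutant, YPEG (non-fermentable carbon), compound, 48 h at 37C non-permissive; CellTiterGlo added, 10 min RT, luminescence read. Rescued growth = division inhibition.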
TrxR1 substrate: substrates of rat thioredoxin reductase 1; O89049; Potency, µM (titrated, usually from 114 µM); purified TrxR1 substrate turnover, NADPH consumption readout; 390,000 compounds, 0.01% hits; further: nearly all actives have a fitted effect of over 50% in size
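Rat TrxR1, dispensed at 90 nM, was prereduced with 400 uM NADPH (final) for 5 min at ~22 deg C, then incubated with compound 15 min before 400 uM selenite. A first-read NADPH fluorescence drop versus no-compound background flagged substrates.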
rTrxR1 inhibitor: rat TrxR1 inhibition | O89049 | recombinant rTrxR1, NADPH fluorescence consumption, selenite substrate | Potency, µM (series often up to 114 µM), actives largely listed as inhibitors | 390,000 compounds, 1% hits | AID 588453; further: nearly all actives have a fitted effect of over 65% in size
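Rat TrxR1 (90 nM in the dispensed reagent) was pre-reduced with 400 uM NADPH for 5 min at room temperature, then incubated with compound for 15 min. After 400 uM selenite was added, NADPH fluorescence (Ex 340/Em 450 nm) was followed for 8 min.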
A549 tox: kills or reduces viability of A549 cells in Nrf2 counter-screen | 390,000 compounds, 0.16% hits | AID 504648 | Potency, µM (series often up to 46 µM), usual class: inhibitors | A549 ARE-Fluc cells, CellTiter-Fluor viability, 18-24 h
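A549 ARE-Fluc cells in 5% FBS OPTI-MEM, 5000 cells/well, rested 2 h then exposed to compounds in concentration-response for 18-24 h at 37 °C. Viability by CellTiter-Fluor fluorescence (Ex 405/Em 525) after 30 min; luciferase luminescence (BugLite, 15 min, RT) read afterwards.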
Of the large screens only hits and unclear results are named; the others gave an inactive call. The call rests on the fitted dose curve; in most records, active means well fitted curve in the direction sought with a large enough effect; inconclusive means small, poorly fitted or top-dose-only effect, or another doubt; inactive means no such curve, though single readings can be large; an effect the other way counts as inactive or inconclusive.

CC(=O)Nc1ccc2c(c1)C(=O)c1ccccc1C2=O	Nrf2 block inconclusive
COc1ccc(NC(=O)c2c(NCc3ccc(C)o3)sc3c2CCC(C)C3)cc1 (stereo unspecified)	rTrxR1 inhibitor inconclusive (no result: Nrf2 block, Mito fusion act)
Cc1ccc(-n2c(O)c(C=NCc3ccccn3)c3ccccc3c2=O)cc1C	Nrf2 block 10µM
CCN(CC)S(=O)(=O)c1ccc2oc(SCC(=O)NC3CC3)nc2c1	none
CC(C)C(=O)NC(c1ccc(Cl)cc1Cl)c1ccc2cccnc2c1O (stereo unspecified)	Nrf2 block 13µM, A549 tox inconclusive
Oc1ccc(/C=C/c2nc(-c3ccccc3O)n(-c3ccccc3)n2)cc1	Nrf2 block 7.3µM, A549 tox inconclusive
O=C(NCc1ccccc1)c1cccn1-c1nnc(N2CCCCC2)s1	none (no result: Mito fusion act)
COc1ccc(-n2c3c(c(=O)[nH]c2=O)C(C(F)(F)F)(C(F)(F)F)N=C(CC(C)C)N3)cc1	Nrf2 block inconclusive
COc1ccc(CCNc2ncnc3[nH]ncc23)cc1OC	Nrf2 block inconclusive
O=C(Nc1ccc(Cl)cn1)c1cnn2c1NC(=C1CC1)C=C2C(F)F	none (no result: Nrf2 block, IDH1 R132H inh, Mito fusion act, A549 tox)
CC/C(=C/c1ccccc1OC)c1cc(-c2ccccc2)cc2oc3ccccc3c12	none (no result: Nrf2 block, IDH1 R132H inh, Mito fusion act, A549 tox)
Cc1ccc(C(=O)N2N=C(c3cccc(NS(C)(=O)=O)c3)CC2c2cccs2)cc1 (stereo unspecified)	Nrf2 block 23.1µM
COc1ccc(NC(=O)c2sc3nc(N4CCOCC4)c4c(c3c2N)CC(C)(C)OC4)cc1	none
CCOC(=O)C1Nc2ccc(Br)cc2C2C=CCC12 (stereo unspecified)	rTrxR1 inhibitor 32µM
Cc1ccc(C)c(NC(=S)N2CCN(c3ccccn3)CC2)c1	none
O=C(O)CCSc1nc2ccccc2s1	Nrf2 block 13µM
COc1cc(C2C=C(Nc3ccccc3)C(=O)N2c2ccccc2)ccc1O (stereo unspecified)	Nrf2 block 18µM, A549 tox inconclusive
C=C1C(=O)OC2C1CCC(C)=C1C(=O)C3OC3(C)C12 (stereo unspecified)	Nrf2 block 16µM, rTrxR1 inhibitor 8.9µM, A549 tox inconclusive (no result: Mito fusion act)
CCN(CC)S(=O)(=O)c1ccc2oc(SCc3ccc(F)cc3)nc2c1	Nrf2 block 18.4µM
COc1ccc(-c2cc(C(=O)Nc3ccccc3N3CCOCC3)c3ccccc3n2)cc1OC	Nrf2 block 15µM
O=C(CCC(=O)Nc1ccc(Cl)cc1Cl)N/N=C/c1ccc([N+](=O)[O-])o1	Nrf2 block 18.4µM, rTrxR1 inhibitor 11.2µM
Nc1ccc2c(c1)C(=O)c1ccccc1C2=O	Nrf2 block inconclusive
Cc1nc2ccccc2n1CC(=O)NC(C)C1CC2CCC1C2 (stereo unspecified)	Nrf2 block 5.2µM
CCN(CC)c1ccc(C(=C2C=CC(=[N+](CC)CC)C=C2)c2ccc(N(CC)CC)cc2)cc1	Nrf2 block 5.8µM, rTrxR1 inhibitor inconclusive, A549 tox 7.3µM (no result: Mito fusion act)
COc1ccc(-c2nc(CS(=O)CC(=O)NC3CCCCCC3)c(C)o2)cc1 (stereo unspecified)	rTrxR1 inhibitor inconclusive
N#C/C(=C\c1ccccn1)c1nc2ccccc2s1	Nrf2 block inconclusive, rTrxR1 inhibitor 56µM
O=C(CSc1nc2[nH]ncc2c(=O)[nH]1)Nc1cccc(Cl)c1	none
Cc1ccc(CNC(=O)Cn2c(=O)ccc3cc(S(=O)(=O)N4CCC(C)CC4)ccc32)cc1	none (no result: Nrf2 block, Mito fusion act)
Cc1[nH]n(-c2nc(-c3ccc(Cl)cc3)cs2)c(=O)c1N=Nc1ccc(O)cc1	Nrf2 block inconclusive, A549 tox 15µM
CCOc1ccc(CCNC(=O)c2cc3ccccn3n2)cc1OCC	Nrf2 block 20.6µM
